# The sample as a whole holds a higher share of hits than the screen did.
# RmlC RmlD mix – RmlC and RmlD coupled enzyme inhibitors, primary screen, biochemical, 384-well, compound mixtures, retest. inhibition, % at 5.5 µM. hit rate 0.39% among 110,000. RmlC/RmlD coupled enzyme inhibition, 384-well mixture HTS. AID 1532, 2009; in the data active = inhibition above about 30%, passing the limit was not always enough; inconclusive = no clear call, values can overlap the other calls
# HIV RNase H inh – HIV-1 RT RNase H inhibitors, primary screen, biochemical, fluorescence. RT-RNase H RNA/DNA duplex cleavage. inhibition, % at 10 µM. hit rate 1.9% among 65,000; in the data active = inhibition above about 50%
# * = called active by the depositor; ? = inconclusive; / = not tested or not shown.
SMILES,RmlC RmlD mix,HIV RNase H inh
COCCCn1c(=N)c(C(N)=S)cc2c(=O)n3cccc(C)c3nc21,/,-10
COc1ccc(N2CCN(C(c3ccccc3OC)c3nnnn3Cc3ccco3)CC2)cc1 (stereo not drawn),8,51*
O=C(Nc1nc(-c2ccccc2)cs1)c1ccc(Br)o1,12,66*
O=C(NCCN1CCCCC1)c1ccc2c(c1)OCCO2,6,-3
O=C(NCc1cccnc1)[C@@H]1CC=C[C@@H]2CCN(Cc3ccc(Cl)c(Cl)c3)C(=O)[C@@H]21,11,/
COC(=O)C1CCN(C(=O)c2c(-c3ccccc3Cl)noc2C)CC1,-6,-3
COc1ccc(C2CC(=O)N3CN(c4ccccc4F)CSC3=C2C#N)cc1OC (stereo not drawn),-3,59*
CCn1c(=N)c(C(=O)NC)cc2c(=O)n3cccc(C)c3nc21,/,-24
CCN1CCN(C(c2cccs2)C(C)NC(=O)Oc2ccccc2)CC1 (stereo not drawn),12,/
CCn1c(C)nc2cc(C(=O)NNS(=O)(=O)c3c(C)c(C)cc(C)c3C)ccc21,-11,/
C=C(C)COc1ccc(-c2ncncc2Oc2ccc(OC)cc2)c(O)c1,5,-5
Cc1ccc(-n2c(C)cc(C(=O)COC(=O)C3=NNC(=O)CC3)c2C)cc1,-7,/
c1coc(C2Nc3ccccc3-c3nc4ccccc4n32)c1 (stereo not drawn),35,-6
O=C(CCN1C(=O)c2ccccc2C1=O)Nc1ccc(F)cc1,2,-6
CCOC(=O)Nc1ccc(S(=O)(=O)Nc2cc(C)nc(C)n2)cc1,7,/
Cc1cc2nc(-c3ccc(SCC(=O)N4CCc5ccccc54)nc3)[nH]c2cc1C,-42,/
CCC1CCCCN1CCn1c(=S)[nH]c2cc(OC)c(OC)cc2c1=O (stereo not drawn),-5,-6
Cc1csc(NC(=O)CCc2ccc(S(=O)(=O)N3CCOCC3)cc2)n1,-12,/
CC1CCC(C(=O)NC(C(=O)NCc2cccnc2)C(C)C)CC1 (stereo not drawn),9,/
O=C(c1ccc(CNS(=O)(=O)c2ccccc2)cc1)N1CCN(c2ccccn2)CC1,/,63*
O=C(N/N=C/c1ccc2cccc(OCc3ccccc3)c2n1)c1ccc(Br)cc1,-317,/
COc1ccc(C)cc1S(=O)(=O)N(C)CC(=O)N1CCC(C)CC1,-9,/
CCOC(=O)N1CCC(NC(=O)c2ccc3c(c2)N(C)CCS3)CC1,61*,0
COc1ccc2nc3oc(C(=O)N4CCC(C(N)=O)CC4)cc3cc2c1,34*,-30
CC(C)n1c2ccccc2c2nnc(SCC(=O)OCN3C(=O)c4ccccc4C3=O)nc21,117*,7
SMILES,RmlC RmlD mix,HIV RNase H inh
N#Cc1c2c(c(=S)n(-c3ccccc3)c1N)CCCC2,/,70*
COC(=O)c1c(NC(=O)c2ccco2)sc(C(=O)Nc2ccc(F)cc2)c1C,16,56*
S=C(c1ccc(-c2ccc(Cl)cc2)o1)N1CCCCC1,9,/
CCc1nnc(NC(=O)CSc2nc3c(cc2C#N)CCCC3)s1,37*,3
Oc1ccccc1C(=S)N1CCCCC1,-2,53*
c1coc(-c2nnc3sc(Cc4cccs4)nn23)c1,25,50*
CCOC(=O)c1c(NC(=O)OC)sc(C(=O)N(C)C)c1C,-15,52*
COc1ccc(-c2nc(C#N)c(NCC3CCCO3)o2)cc1OC (stereo not drawn),42*,-4
CCOC(=O)C1=C(N)OC2=C(C(=O)CC(C)(C)C2)C1c1ccco1 (stereo not drawn),-3,-5
COc1ccc(-n2c(-c3ccco3)n[nH]c2=S)cc1,13,57*
COc1cc(NS(=O)(=O)c2ccc(NC(=S)NC(=O)C(C)(C)C)cc2)nc(OC)n1,14,/
Cc1noc(C)c1COc1ccc(C(=O)OCC(=O)Nc2ccc3c(c2)OCO3)cc1,-10,/
CCCCn1c(=O)c(C(=O)Nc2cnccn2)c(O)c2ccccc21,/,-11
O=C(NC1(C(F)(F)F)C(=O)Nc2c1c(=O)[nH]c(=O)n2Cc1ccccc1)c1ccc(Cl)cc1Cl (stereo not drawn),-12,/
CCc1cc(C(=O)COc2ccccc2F)c(O)cc1O,4,-22
CC1CCCN(CC(=O)Nc2ccc(S(=O)(=O)N3CCCCCC3)cc2)C1 (stereo not drawn),-7,-13
CCC(c1nnc(SCC(=O)NCCc2ccc(Cl)cc2Cl)o1)N(C)C (stereo not drawn),9,51*
CC1CCC(NCCc2ccc3c(c2)OCO3)CC1 (stereo not drawn),-14,-11
O=C(NCc1ccccn1)c1coc(=O)c(Br)c1,34*,5
Cc1ccc(-n2nnc3ccccc3c2=O)cc1C,-10,-9
CNC(=O)ON(C(=O)NC)C1N(C)C(=S)SC1(C)C (stereo not drawn),9,25
COc1ccccc1N1C(=O)CC(Sc2nccc(C)n2)C1=O (stereo not drawn),-11,60*
CC(=O)Nc1c(C(=O)O)oc2ccccc12,-9,56*
CCOc1ccccc1-c1nc(-c2ccc(NC(=O)c3ccc(Br)o3)cc2)no1,-14,7
Cc1ccc2oc(-c3ccc(NC(=O)c4ccc5c(c4)OCO5)cc3)nc2c1,-35,64*
SMILES,RmlC RmlD mix,HIV RNase H inh
CCN(CC)CCCn1c(C)cc2c(c1=O)C(c1ccccc1)C(C#N)=C(N)O2 (stereo not drawn),8,-2
COc1cc(NC(=O)c2ccco2)c(OC)cc1NC(=O)c1cc(OC)c(OC)c(OC)c1,2,2
N#Cc1nc(-c2cccs2)oc1NCc1ccccc1,47,-29
O=C1N2CCSC2=NC1(Nc1ccccn1)C(F)(F)F (stereo not drawn),8,-11
CCOC(=O)CCC(NC(=O)c1cncc(O)c1)C(=O)OCC (stereo not drawn),13,-1
O=C1CSc2nc3ccccc3n21,-8,/
N#Cc1c(N)nc2c(c1-c1ccncc1)CCCCC2,-14,-24
CC(=O)Nc1c(NC(C)C)c2ccccc2oc1=O,8,/
O=C1C2C(c3ccccc3)CC=CC2[C@H](c2cccc([N+](=O)[O-])c2)N1Cc1ccccc1 (stereo partly drawn),7,/
N#CC1=C2SCN(Cc3ccccc3)CN2C(=O)CC1c1cccs1 (stereo not drawn),3,65*
COC(=O)N1C/C=C\C(c2ccc(OC)cc2)N(Cc2ccc(F)cc2)C(=O)C1 (stereo not drawn),5,/
CCCCn1c(SCC(=O)Nc2cc(C)on2)nc2ccccc2c1=O,-16,34
COCCNc1cc(C)nc2c(-c3ccccc3OC)c(C)nn12,-1,-8
COCCNC(=O)c1cc2c(=O)n3cccc(C)c3nc2n(Cc2ccncc2)c1=N,40*,-10
N#Cc1c(N2CCCCC2)nc(N)c2c(N)nc3c(c12)CC(c1ccccc1)O3 (stereo not drawn),-13,/
Cc1cc(C)c(Cn2c(=O)n(CCCC(=O)NCc3ccco3)c(=O)c3ccccc32)c(C)c1,-13,80*
CC(C)N(C(=O)COC(=O)c1cc(Cl)cc(Cl)c1N)C(C)C,-7,/
N#Cc1nc(-c2ccco2)oc1N1CCOCC1,21,-8
Cc1ccc(C)c(N(C(=O)CCC(=O)Nc2cc(C)on2)C(C(=O)NC2CCCC2)c2ccco2)c1 (stereo not drawn),-12,-23
CCOc1ccc(C(=O)N2CCCCCC2)cc1,-1,-19
Cn1c(=O)c2c(SCC(=O)N3CCN(c4ccccc4)CC3)nc(C3CC3)nc2n(C)c1=O,-9,5
